The nature of the test: NCI Yeast Anticancer Drug Screen. Data for the CLN2oe strain (AID 163).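 Note: 0% = growth of vehicle-only control cultures.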 As to conditions: S. cerevisiae CLN2oe strain, active compounds read high. As to the method: Growth inhibition of yeast strains with defined genetic alterations is measured as a screen for potential anti-cancer activity. Selected strains with alterations in DNA damage repair or cell cycle control were exposed to compounds and growth inhibition was measured relative to vehicle treated controls. The strain used in this assay is CLN2oe

The structures appear in SMILES notation. About 79,000 compounds went through this panel and 15% of them were active in at least one assay; those are over-represented in the sample as a whole. Unmarked numbers belong to inactive results. Activity calls are given as the source filed them. Cut-off read from the data, not from the text of the source: active = growth inhibition above about 70%; inactive = the rest.

Consider `COC(=O)/C=C(/CC(=O)OC)C(=O)OC`, for which the growth inhibition (at 1.2 µM) was 0%; the growth inhibition (at 3.7 µM) was -4%; the growth inhibition (at 11.0 µM) is 0%; the growth inhibition (at 33.0 µM) is -2%; the growth inhibition (at 100.0 µM) was -2%.

`CCOc1ccc(NC(=O)C2=C(C)NC(C)=C(C(=O)Nc3ccc(OCC)cc3)C2c2cccc([N+](=O)[O-])c2)cc1`: the growth inhibition was 0% (at 1.2 µM); -2% (at 3.7 µM); -7% (at 11.0 µM); 4% (at 33.0 µM); 81% (active) (at 100.0 µM).

As to `CCCC/C([O-])=C1/C(=O)N(c2ccccc2)N=C1C.CCCC/C([O-])=C1/C(=O)N(c2ccccc2)N=C1C.[Cu+2]`, the growth inhibition reads like this: (at 1.2 µM) -4%; (at 3.7 µM) -2%; (at 11.0 µM) 7%; (at 33.0 µM) 0%; (at 100.0 µM) 3%.

Take `COc1ccc(C2C3=C(COC3=O)OC(C)(C)Oc3cc4c(cc32)OCO4)cc1OC` (stereo not given): the growth inhibition is 11% (at 1.2 µM); 17% (at 3.7 µM); 10% (at 11.0 µM); 18% (at 33.0 µM); 90% (active) (at 100.0 µM).

Turning to `CN1CCN(C(=O)/C=C/C(=O)c2ccccc2)CC1`, the growth inhibition is 3% (at 1.2 µM); 6% (at 3.7 µM); 15% (at 11.0 µM); 36% (at 33.0 µM); 76% (active) (at 100.0 µM).

With `COc1ccc2c(c1)n([O-])c1ccccc1[n+]2=O`, the growth inhibition was -4% (at 1.2 µM); -7% (at 3.7 µM); -2% (at 11.0 µM); 25% (at 33.0 µM); 75% (active) (at 100.0 µM).

Turning to `CC(=O)OC1CCC2(C)C(=CC(C3C=C4CC(OC(C)=O)CCC4(C)C4=C3C3CC5OC6(CCC(C)CO6)C(C)C5C3(C)CC4)C3=C2CCC2(C)C3CC3OC4(CCC(C)CO4)C(C)C32)C1` (stereo not given), the growth inhibition is, setting by setting: (at 1.2 µM) -3%; (at 3.7 µM) -8%; (at 11.0 µM) -8%; (at 33.0 µM) -7%; (at 100.0 µM) 53%.

Regarding `CN(CCN(C)Cc1ccccc1)Cc1ccccc1`, the growth inhibition is -12% (at 1.2 µM); -5% (at 3.7 µM); 5% (at 11.0 µM); 18% (at 33.0 µM); 44% (at 100.0 µM).

(Values after PubChem BioAssay (NCI).)
